We go through 1 sequence from paper PMC7862700, “An all-to-all approach to the identification of sequence-specific readers for epigenetic DNA modifications on cytosine”.

Test in all cases: DAPPL (digital affinity profiling via proximity ligation, sequencing); 10 mM Tris-HCl pH 7.5, 50 mM NaCl, 1 mM DTT, 4% glycerol, room temperature, 30 min; GST-TFs on glutathione beads, 16-mer random dsDNA library, 0.1% formaldehyde crosslink after washing; high values mean tight binding
In one experiment the target is T1, FEV (Homo sapiens, UniProt Q99581 1-238).
T1 sequence: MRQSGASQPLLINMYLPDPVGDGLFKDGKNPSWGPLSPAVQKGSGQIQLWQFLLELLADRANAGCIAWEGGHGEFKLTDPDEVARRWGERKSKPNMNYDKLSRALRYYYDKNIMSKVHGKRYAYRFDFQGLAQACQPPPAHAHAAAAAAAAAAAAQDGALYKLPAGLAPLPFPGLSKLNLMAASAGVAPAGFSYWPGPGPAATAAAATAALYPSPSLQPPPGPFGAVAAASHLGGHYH
Conditions: protein: recombinant; tags: N-terminal GST; dsDNA, one strand shown. The method in brief: (§1)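 Each value of binding signal is a hexamer's read frequency for a factor divided by the same hexamer's frequency in the tag-only sample. Barcoded, bead-captured GST fusions of human transcription factors made in yeast were pooled with that sample and incubated with 200 nmole of a random double-stranded 16-mer DNA library in Tris/NaCl/DTT/glycerol buffer at room temperature for 30 min. Washing, 0.1% formaldehyde crosslinking, proximity ligation, PCR and Illumina NextSeq500 sequencing followed.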

The next experiment concerns the target ETV5 (Homo sapiens, UniProt P41161 1-510). The following applies: protein: recombinant; tags: N-terminal GST; dsDNA, one strand shown. The method in brief:
as §1

The target in a further experiment is HSF1 (Homo sapiens, UniProt Q00613 1-529). The following applies: protein: recombinant; tags: N-terminal GST; chain copies: 3; dsDNA, one strand shown. In outline:
as §1

Another experiment addresses T2, SPIC (Homo sapiens, UniProt Q8N5J4 1-248).
T2 sequence: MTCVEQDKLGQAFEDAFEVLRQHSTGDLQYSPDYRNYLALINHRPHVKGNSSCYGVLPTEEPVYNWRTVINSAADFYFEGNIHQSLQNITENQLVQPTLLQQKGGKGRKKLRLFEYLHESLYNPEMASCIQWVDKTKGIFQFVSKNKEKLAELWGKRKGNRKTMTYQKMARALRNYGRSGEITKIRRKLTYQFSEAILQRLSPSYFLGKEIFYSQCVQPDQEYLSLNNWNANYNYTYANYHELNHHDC
Conditions: protein: recombinant; tags: N-terminal GST; dsDNA, one strand shown. The method in brief:
as §1

The next experiment addresses ELF4 (Homo sapiens, UniProt Q99607 1-663). Conditions: protein: recombinant; tags: N-terminal GST; dsDNA, one strand shown. The method in brief:
as §1

The next experiment concerns the target T3, ELK4 (Homo sapiens, UniProt P28324-2 1-405).
T3 sequence: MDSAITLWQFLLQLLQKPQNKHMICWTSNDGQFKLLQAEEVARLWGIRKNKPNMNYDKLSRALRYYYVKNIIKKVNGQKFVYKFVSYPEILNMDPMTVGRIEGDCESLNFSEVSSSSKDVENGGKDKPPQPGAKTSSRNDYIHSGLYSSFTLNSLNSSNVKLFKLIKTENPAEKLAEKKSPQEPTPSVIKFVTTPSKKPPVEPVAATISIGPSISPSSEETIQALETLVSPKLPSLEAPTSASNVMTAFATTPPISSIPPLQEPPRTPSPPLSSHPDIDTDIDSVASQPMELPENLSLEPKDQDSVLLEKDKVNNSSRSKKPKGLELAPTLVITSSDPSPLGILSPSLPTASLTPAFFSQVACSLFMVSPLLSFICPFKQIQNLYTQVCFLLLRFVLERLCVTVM
Conditions: protein: recombinant; tags: N-terminal GST; dsDNA, one strand shown. In outline: as §1

For another experiment, the target named is T4, ETV2 (Homo sapiens, UniProt O00321 1-342).
T4 sequence: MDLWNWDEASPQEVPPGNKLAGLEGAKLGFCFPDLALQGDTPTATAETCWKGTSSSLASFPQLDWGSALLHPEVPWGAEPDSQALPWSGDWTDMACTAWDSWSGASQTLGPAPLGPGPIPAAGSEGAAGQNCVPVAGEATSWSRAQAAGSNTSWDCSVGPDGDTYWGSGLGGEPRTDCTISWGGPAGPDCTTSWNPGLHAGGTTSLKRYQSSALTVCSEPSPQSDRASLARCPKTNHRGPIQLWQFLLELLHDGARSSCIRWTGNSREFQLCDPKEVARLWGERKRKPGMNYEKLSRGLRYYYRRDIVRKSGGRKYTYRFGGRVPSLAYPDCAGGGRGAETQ
Conditions: protein: recombinant; tags: N-terminal GST; dsDNA, one strand shown. In outline: as §1

The target in a further experiment is T5, ELF3 (Homo sapiens, UniProt P78545 1-371).
T5 sequence: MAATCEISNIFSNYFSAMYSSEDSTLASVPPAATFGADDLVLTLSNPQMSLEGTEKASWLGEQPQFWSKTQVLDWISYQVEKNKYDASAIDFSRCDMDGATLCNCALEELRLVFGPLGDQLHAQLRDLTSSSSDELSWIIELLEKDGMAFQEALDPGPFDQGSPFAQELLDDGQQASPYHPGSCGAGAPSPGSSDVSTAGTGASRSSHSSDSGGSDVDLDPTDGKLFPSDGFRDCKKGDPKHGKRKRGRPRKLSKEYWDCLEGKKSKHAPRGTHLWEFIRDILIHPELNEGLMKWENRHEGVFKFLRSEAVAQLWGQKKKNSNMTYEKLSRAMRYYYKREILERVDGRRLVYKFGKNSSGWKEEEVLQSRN
The following applies: protein: recombinant; tags: N-terminal GST; dsDNA, one strand shown. In outline:
as §1

The target in a further experiment is CRX (Homo sapiens, UniProt O43186 1-299). The following applies: protein: recombinant; tags: N-terminal GST; dsDNA, one strand shown. The method in brief: as §1
The target of a further experiment is ETV1 (Homo sapiens, UniProt P50549 1-477). The following applies: protein: recombinant; tags: N-terminal GST; dsDNA, one strand shown. The method in brief:
as §1

The target in the next experiment is T6, ERF (Homo sapiens, UniProt P50548 1-548).
T6 sequence: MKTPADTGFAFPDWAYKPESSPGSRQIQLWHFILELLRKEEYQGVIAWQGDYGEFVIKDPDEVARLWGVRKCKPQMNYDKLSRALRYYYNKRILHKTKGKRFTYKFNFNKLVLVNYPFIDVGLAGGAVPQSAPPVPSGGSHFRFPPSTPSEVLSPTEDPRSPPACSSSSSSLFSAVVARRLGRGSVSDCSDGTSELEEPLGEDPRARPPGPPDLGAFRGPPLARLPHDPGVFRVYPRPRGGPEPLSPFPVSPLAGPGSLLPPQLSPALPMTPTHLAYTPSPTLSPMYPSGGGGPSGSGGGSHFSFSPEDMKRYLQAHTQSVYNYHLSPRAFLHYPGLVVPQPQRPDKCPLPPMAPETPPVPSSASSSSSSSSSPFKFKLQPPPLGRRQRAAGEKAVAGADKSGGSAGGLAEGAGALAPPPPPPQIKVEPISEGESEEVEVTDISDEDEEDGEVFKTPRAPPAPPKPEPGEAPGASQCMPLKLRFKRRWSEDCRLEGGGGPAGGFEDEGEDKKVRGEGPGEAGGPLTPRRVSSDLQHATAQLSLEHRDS
The following applies: protein: recombinant; tags: N-terminal GST; dsDNA, one strand shown. The method in brief:
as §1

A further experiment deals with T7, ETV3L (Homo sapiens, UniProt Q6ZN32 1-361).
T7 sequence: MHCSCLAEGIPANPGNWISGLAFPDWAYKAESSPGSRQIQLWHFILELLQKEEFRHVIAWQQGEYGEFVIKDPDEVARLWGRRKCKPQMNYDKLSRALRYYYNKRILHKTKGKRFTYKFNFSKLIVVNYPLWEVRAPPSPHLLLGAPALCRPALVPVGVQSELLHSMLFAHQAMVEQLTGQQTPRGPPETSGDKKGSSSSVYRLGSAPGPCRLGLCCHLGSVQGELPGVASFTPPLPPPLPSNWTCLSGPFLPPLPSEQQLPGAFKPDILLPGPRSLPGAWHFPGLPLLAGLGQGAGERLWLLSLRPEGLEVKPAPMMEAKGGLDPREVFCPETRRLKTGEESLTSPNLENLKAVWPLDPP
Conditions: protein: recombinant; tags: N-terminal GST; dsDNA, one strand shown. The method in brief:
as §1

The next experiment has as its target T8, ETS2 (Homo sapiens, UniProt P15036 1-469).
T8 sequence: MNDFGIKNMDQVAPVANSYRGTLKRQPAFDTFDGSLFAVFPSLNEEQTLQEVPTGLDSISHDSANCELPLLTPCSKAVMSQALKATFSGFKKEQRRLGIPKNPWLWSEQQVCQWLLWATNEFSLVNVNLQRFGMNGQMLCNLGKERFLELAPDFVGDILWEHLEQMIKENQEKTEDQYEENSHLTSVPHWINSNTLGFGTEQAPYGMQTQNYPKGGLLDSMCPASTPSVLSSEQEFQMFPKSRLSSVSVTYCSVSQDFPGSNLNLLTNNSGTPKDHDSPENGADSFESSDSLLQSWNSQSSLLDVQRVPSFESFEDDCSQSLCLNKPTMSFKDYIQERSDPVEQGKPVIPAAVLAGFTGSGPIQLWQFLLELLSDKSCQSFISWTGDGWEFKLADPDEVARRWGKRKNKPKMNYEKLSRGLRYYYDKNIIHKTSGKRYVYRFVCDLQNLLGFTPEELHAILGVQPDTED
Conditions: protein: recombinant; tags: N-terminal GST; dsDNA, one strand shown. In outline: as §1

A further experiment deals with T9, SPDEF (Homo sapiens, UniProt O95238 1-335).
T9 sequence: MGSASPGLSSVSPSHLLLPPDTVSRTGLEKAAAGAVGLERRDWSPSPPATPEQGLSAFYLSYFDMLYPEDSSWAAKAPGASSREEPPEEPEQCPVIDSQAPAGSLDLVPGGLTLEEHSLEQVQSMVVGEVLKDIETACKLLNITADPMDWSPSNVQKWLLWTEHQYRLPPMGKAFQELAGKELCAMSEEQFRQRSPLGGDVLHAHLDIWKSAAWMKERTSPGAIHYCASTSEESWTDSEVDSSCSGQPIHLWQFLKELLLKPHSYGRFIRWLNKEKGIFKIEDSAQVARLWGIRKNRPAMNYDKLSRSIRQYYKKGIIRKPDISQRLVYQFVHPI
Conditions: protein: recombinant; tags: N-terminal GST; dsDNA, one strand shown. The method in brief: as §1

The target of the next experiment is T10, ETV7 (Homo sapiens, UniProt Q9Y603 1-341).
T10 sequence: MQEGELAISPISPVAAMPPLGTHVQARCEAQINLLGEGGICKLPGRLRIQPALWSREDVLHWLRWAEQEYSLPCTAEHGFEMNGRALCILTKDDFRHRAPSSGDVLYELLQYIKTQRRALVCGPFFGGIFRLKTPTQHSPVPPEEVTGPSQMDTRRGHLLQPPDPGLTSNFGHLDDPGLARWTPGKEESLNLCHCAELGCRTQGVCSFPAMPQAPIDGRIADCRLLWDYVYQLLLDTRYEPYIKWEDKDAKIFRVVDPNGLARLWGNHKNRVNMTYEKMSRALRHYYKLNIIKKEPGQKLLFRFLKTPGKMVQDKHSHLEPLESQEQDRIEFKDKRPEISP
Conditions: protein: recombinant; tags: N-terminal GST; dsDNA, one strand shown. The method in brief:
as §1

The target of the next experiment is T11, ELF5 (Homo sapiens, UniProt Q9UKW6-2 1-255).
T11 sequence: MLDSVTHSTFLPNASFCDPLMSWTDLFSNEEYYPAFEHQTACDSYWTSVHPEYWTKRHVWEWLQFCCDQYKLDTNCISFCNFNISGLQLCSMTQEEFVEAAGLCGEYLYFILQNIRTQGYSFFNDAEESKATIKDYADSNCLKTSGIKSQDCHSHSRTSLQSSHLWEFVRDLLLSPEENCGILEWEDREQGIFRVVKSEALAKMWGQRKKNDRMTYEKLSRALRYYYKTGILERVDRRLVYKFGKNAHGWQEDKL
The following applies: protein: recombinant; tags: N-terminal GST; dsDNA, one strand shown. The method in brief:
as §1

A further experiment addresses T12, ETV3 (Homo sapiens, UniProt P41162-2 1-143).
T12 sequence: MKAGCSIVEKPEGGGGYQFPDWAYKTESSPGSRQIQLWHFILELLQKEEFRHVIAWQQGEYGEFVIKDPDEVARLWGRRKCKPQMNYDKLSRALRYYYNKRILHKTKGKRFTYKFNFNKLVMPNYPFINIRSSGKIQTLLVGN
The following applies: protein: recombinant; tags: N-terminal GST; dsDNA, one strand shown. The method in brief: as §1

In another experiment the target is ETV6 (Homo sapiens, UniProt P41212 1-452). Conditions: protein: recombinant; tags: N-terminal GST; dsDNA, one strand shown. In outline:
as §1

Sequence of ELF4 (Q99607 whole entry): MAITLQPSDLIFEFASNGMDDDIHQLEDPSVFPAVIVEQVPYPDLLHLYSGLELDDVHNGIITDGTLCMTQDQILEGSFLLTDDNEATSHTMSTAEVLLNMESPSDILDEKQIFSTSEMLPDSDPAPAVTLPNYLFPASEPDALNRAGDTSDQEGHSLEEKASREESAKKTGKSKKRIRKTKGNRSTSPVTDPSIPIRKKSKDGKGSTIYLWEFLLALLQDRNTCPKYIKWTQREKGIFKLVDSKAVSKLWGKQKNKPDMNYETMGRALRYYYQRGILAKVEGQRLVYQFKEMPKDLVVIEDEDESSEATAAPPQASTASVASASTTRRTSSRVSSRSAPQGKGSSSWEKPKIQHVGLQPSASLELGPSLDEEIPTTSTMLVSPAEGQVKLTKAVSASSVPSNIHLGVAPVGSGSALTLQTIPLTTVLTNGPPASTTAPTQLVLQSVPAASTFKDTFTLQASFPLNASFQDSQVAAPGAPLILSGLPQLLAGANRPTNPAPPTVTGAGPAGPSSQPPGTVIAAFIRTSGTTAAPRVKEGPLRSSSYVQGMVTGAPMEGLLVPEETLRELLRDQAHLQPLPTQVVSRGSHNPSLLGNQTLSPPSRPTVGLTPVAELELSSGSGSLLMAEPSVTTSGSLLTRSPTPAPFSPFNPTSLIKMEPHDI
Sequence of ETV6 (P41212 whole entry): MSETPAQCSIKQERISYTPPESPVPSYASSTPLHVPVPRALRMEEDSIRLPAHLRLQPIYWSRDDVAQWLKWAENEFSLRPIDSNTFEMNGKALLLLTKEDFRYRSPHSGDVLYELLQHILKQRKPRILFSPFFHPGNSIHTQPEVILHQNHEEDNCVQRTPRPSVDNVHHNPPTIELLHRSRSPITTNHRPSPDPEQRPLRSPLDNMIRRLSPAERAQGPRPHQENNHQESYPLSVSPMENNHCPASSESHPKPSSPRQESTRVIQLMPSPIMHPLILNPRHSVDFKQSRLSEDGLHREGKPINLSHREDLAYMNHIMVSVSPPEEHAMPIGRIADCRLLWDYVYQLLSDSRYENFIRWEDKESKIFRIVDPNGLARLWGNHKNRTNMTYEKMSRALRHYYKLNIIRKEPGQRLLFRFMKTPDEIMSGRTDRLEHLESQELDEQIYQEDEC
Sequence of ETV1 (P50549 whole entry): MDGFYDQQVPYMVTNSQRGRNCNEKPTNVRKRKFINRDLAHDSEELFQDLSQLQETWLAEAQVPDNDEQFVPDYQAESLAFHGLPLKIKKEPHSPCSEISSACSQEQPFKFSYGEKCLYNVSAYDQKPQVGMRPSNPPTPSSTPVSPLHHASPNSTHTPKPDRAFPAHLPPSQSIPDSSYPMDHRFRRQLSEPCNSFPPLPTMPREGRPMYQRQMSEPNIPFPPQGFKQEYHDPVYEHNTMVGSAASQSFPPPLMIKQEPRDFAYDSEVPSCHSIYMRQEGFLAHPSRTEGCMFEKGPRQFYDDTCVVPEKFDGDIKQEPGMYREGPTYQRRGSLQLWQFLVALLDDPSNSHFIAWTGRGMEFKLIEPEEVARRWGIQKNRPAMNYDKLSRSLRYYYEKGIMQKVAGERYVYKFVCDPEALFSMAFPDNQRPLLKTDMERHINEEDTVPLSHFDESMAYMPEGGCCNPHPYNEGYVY
Sequence of CRX (O43186 whole entry): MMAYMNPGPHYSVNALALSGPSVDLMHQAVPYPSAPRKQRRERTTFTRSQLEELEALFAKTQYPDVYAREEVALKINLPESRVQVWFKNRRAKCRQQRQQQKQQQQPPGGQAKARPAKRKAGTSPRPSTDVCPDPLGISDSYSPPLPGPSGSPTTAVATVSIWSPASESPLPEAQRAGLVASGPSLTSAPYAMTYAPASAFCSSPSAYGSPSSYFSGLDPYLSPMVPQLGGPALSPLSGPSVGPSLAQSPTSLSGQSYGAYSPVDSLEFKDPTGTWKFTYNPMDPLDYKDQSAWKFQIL
Sequence of HSF1 (Q00613 whole entry): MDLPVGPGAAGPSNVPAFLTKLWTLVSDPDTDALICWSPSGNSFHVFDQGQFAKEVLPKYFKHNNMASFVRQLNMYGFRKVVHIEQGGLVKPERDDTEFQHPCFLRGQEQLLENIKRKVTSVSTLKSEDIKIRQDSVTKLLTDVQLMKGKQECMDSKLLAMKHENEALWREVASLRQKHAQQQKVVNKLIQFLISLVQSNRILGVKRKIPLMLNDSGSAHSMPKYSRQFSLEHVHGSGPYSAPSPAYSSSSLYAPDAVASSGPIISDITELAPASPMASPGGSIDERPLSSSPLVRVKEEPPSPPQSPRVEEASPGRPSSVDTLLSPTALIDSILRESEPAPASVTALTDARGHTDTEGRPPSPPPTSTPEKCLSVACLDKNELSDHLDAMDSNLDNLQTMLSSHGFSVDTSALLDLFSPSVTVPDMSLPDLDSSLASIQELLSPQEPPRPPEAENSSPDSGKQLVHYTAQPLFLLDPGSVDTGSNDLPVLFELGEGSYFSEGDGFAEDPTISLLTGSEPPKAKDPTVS
Sequence of ETV5 (P41161 whole entry): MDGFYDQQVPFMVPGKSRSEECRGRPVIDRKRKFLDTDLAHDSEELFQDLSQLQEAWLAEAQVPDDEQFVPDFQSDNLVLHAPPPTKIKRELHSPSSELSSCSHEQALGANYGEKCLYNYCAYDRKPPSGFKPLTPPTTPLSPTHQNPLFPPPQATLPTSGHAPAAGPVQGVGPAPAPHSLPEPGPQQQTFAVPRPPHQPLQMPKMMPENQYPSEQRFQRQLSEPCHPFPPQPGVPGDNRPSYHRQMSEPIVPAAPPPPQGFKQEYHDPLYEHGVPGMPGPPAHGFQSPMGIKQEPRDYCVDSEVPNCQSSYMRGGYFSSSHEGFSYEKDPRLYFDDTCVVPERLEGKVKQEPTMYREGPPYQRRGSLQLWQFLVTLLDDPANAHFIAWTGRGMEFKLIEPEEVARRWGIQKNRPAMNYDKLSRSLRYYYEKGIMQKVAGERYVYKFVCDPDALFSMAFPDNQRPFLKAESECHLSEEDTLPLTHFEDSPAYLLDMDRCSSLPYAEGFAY

For TCGATC, the binding signal is 1.09 fold enrichment (6-mer frequency, TF over GST control) with FEV; 1.19 fold enrichment (6-mer frequency, TF over GST control) in the experiment with ETV5; 1.54 fold enrichment (6-mer frequency, TF over GST control) with HSF1; 1.1 fold enrichment (6-mer frequency, TF over GST control) with SPIC; 1.14 fold enrichment (6-mer frequency, TF over GST control) with ELF4; 1.15 fold enrichment (6-mer frequency, TF over GST control) in the experiment with ELK4. The binding signal in the experiment with ETV2 was 1.06 fold enrichment (6-mer frequency, TF over GST control); with ELF3, 1.17 fold enrichment (6-mer frequency, TF over GST control); with CRX, 1.23 fold enrichment (6-mer frequency, TF over GST control); in the experiment with ETV1 it was 1.16 fold enrichment (6-mer frequency, TF over GST control); in the experiment with ERF it was 1.12 fold enrichment (6-mer frequency, TF over GST control); with ETV3L, 1.2 fold enrichment (6-mer frequency, TF over GST control). Further, the binding signal with ETS2 was 1.15 fold enrichment (6-mer frequency, TF over GST control); in the experiment with SPDEF, 1.09 fold enrichment (6-mer frequency, TF over GST control); with ETV7, 1.17 fold enrichment (6-mer frequency, TF over GST control); in the experiment with ELF5, 1.11 fold enrichment (6-mer frequency, TF over GST control); with ETV3, 1.18 fold enrichment (6-mer frequency, TF over GST control); with ETV6, 1.11 fold enrichment (6-mer frequency, TF over GST control).
